# Source: PubChem
# TrxR1 substrate = qHTS Assay for Substrates of Mammalian Selenoprotein Thioredoxin Reductase 1 (TrxR1): qHTS; AID 588456, 2011; hit rate 0.01% among 390,000; Potency, µM (titrated, usually from 114 µM), for the others: at the highest dose activity change, negative = substrate turnover; purified TrxR1 substrate turnover, NADPH consumption readout; note: potency is the fitted concentration of half-maximal effect; % is set by controls: 0 for no effect and ±100 for the full control effect; nearly all actives have a fitted effect of over 50% in size
# Target sequence (O89049 whole entry, looked up): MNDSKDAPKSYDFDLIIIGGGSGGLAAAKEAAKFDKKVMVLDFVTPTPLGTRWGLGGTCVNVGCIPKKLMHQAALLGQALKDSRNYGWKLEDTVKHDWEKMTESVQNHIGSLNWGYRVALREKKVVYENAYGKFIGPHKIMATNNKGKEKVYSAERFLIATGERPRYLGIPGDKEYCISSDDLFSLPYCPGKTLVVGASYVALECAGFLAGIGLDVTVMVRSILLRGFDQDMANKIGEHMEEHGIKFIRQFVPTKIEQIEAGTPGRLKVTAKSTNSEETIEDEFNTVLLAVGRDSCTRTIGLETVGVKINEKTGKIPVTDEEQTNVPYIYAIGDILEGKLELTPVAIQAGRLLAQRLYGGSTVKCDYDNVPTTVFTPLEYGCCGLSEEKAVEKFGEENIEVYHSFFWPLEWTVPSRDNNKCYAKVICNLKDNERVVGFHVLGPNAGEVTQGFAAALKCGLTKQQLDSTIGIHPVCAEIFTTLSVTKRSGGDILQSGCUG
#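 Rat TrxR1, dispensed at 90 nM, was prereduced with 400 uM NADPH (final) for 5 min at ~22 deg C, then incubated with compound 15 min before 400 uM selenite. A first-read NADPH fluorescence drop versus no-compound background flagged substrates.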
# rTrxR1 inhibitor = qHTS Assay for Inhibitors of Mammalian Selenoprotein Thioredoxin Reductase 1 (TrxR1): qHTS; Potency, µM (series often up to 114 µM), for inactives: top-dose activity change, negative = inhibition, usual class: inhibitors; AID 588453, 2011; Thioredoxin reductase 1, cytoplasmic (Rattus norvegicus), O89049; recombinant rTrxR1, NADPH fluorescence consumption, selenite substrate; hit rate 1% among 390,000; note: potency is the fitted concentration of half-maximal effect; % is set by controls: 0 for no effect and ±100 for the full control effect; nearly all actives have a fitted effect of over 65% in size
#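 Rat TrxR1 (90 nM in the dispensed reagent) was pre-reduced with 400 uM NADPH for 5 min at room temperature, then incubated with compound for 15 min. After 400 uM selenite was added, NADPH fluorescence (Ex 340/Em 450 nm) was followed for 8 min.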
# VDR inhibitor = Inhibitors of the vitamin D receptor (VDR): qHTS. Vitamin D3 receptor (Homo sapiens), P11473. VDR-SRC2-3 peptide fluorescence polarization, 2 h. Potency, µM, inactives show max response, negative = inhibition, actives largely listed as inhibitors. hit rate 0.93% among 400,000; note: potency is the fitted concentration of half-maximal effect; % is set by controls: 0 for no effect and ±100 for the full control effect
#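 Signal is fluorescence polarization, reporting how far test compounds block the interaction of VDR with the SRC2-3 coregulator peptide after a 2 h room-temperature incubation.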
# GCN5L2 inh-1 = qHTS Assay for Inhibitors of GCN5L2; GCN5L2 HAT assay, ThioGlo1 CoA-SH fluorescence; hit rate 0.21% among 390,000; Potency, µM (series often up to 58.9 µM), for the others: top-dose activity change, negative = inhibition, most hits filed as inhibitors; Histone acetyltransferase KAT2A (Homo sapiens), Q92830; note: potency is the fitted concentration of half-maximal effect; % is set by controls: 0 for no effect and ±100 for the full control effect
#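 qHTS, 1536-well. 20nM enzyme, pH 7.5 HEPES/EDTA/Tween-20 buffer; 15 min compound preinc., RT. Start: 75uM H3(1-25), 70uM AcCoA, 50uM ThioGlo1. Read Ex340/Em540 at t=0 (autofluorescence flag) and t=20 min.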
# GCN5L2 inh-2 = qHTS Assay for Inhibitors of GCN5L2: Hit confirmation | shares compounds with GCN5L2 inh-1 | GCN5L2 HAT, ThioGlo1 CoA fluorescence, 20 min | Potency, µM, actives largely listed as inhibitors | hit rate 70% among 140
# * marks the source's active call; other numbers are inactive results; ? = inconclusive; / = no result given; [ ] = dose if it differs, or a comment. An excerpt weighted towards active compounds, which were near 1.8% of everything screened. Calls come from the whole dose curve; as a rule, active = well fitted curve in the direction sought with a large enough effect; inconclusive = small, poorly fitted or top-dose-only effect, or another doubt; inactive = no such curve, though single readings can be large; an effect the other way counts as inactive or inconclusive.
SMILES,TrxR1 substrate,rTrxR1 inhibitor,VDR inhibitor,GCN5L2 inh-1,others
O=C(c1cccc(F)c1)N1CCC2(CC1)CCN(c1cccc(-c3ccccc3)c1)CC2,/,/,18%,-11%,
COc1cc(CCc2ccccc2)c(C(=O)O)c(O)c1C/C=C(/C)CCC=C(C)C,-3%,13%,5%,14µM*,GCN5L2 inh-2=11*
COc1ccc(OC)c2c(C)ccnc12,4%,12%,/,/,
Cc1ccccc1-c1cncnc1Nc1ccc(F)cc1,/,/,-10%,-18%,
CC1=C(C(=O)O)N2C(=O)[C@@H](NC(=O)[C@@H](N)c3ccc(O)cc3)[C@@H]2SC1,/,/,?,-13%[21.4 µM],
O=C(c1cc2cc(Cl)ccc2[nH]1)N1CCN(C(=O)c2ccco2)CC1,5%,50µM*,?,-1%,
COc1cc(C(=O)ON=C2C(C)=CC(=O)C=C2C)cc(OC)c1OC,6%[57.1 µM],?,89µM*,-23%,
COC(=O)c1scc2c(=O)cc(C(F)(F)F)[nH]c12,115%,42%,-14%,22µM*,GCN5L2 inh-2=36*
COc1cc(/C=C2\C(C)=C(C#N)c3nc(N)c(C#N)c(C)c32)ccc1OCC(=O)O,10%,32µM*,-19%,1%,
CCN(CC)c1ccc(NC(=O)C(Cc2ccccc2)NS(=O)(=O)c2ccc(Br)s2)c(C)c1 (configuration not stated),-2%,2%,5%,-1%,
Cc1ccc2c(c1C)NC(C(=O)O)C1CC=CC21 (configuration not stated),13%,2.5µM*,25%,22µM*,GCN5L2 inh-2=14*
C#C[C@@]1(O)CC[C@@H]2[C@@H]3CCC4=CC(=O)CC[C@@H]4[C@H]3CC[C@]21C,/,/,/,9%[21.4 µM],
O=C(C1=NN(c2ccccc2)C2C(=O)N(c3cccc(Cl)c3)C(=O)C12)c1ccccc1 (configuration not stated),-6%,17%[57.1 µM],-11%,25µM*,GCN5L2 inh-2=36*
Oc1ccccc1C1C=C(c2ccc3c(c2)OCO3)NC(c2ccc(F)c(Br)c2)N1 (configuration not stated),-5%,-23%,?,/,
Cc1nc([N+](=O)[O-])c(Br)n1Cc1ccccc1,0%,16µM*,-15%,-1%,
CC(=O)Nc1ccc(C2=NN(c3ccccc3)C(c3ccccc3)C2)cc1 (configuration not stated),239%,381%,10%,?,GCN5L2 inh-2=36*
CC(=O)n1cc(C(C[N+](=O)[O-])SCCN)c2ccccc21 (configuration not stated),-4%,?,22µM*,25µM*,GCN5L2 inh-2=36*
O=C(CSC1CC(=O)N(CCc2ccccc2)C1=O)Nc1cccc(Cl)c1 (configuration not stated),-3%[57.1 µM],16%[57.1 µM],79µM*,-4%,
COc1ccc(C(=O)/C=C/c2ccccc2)c(O)c1,-13%,-27%,?,0%,
CCSc1ccccc1C(=O)Nc1ccc(S(=O)(=O)NC(C)=O)cc1,3%[57.1 µM],13%[57.1 µM],9%,18µM*,GCN5L2 inh-2=?
CCc1ccc(-n2cccc2/C=C2/C(=N)N3C(=NC2=O)SN=C3S(C)(=O)=O)cc1,-10%,-9%,?,20µM*,GCN5L2 inh-2=?
CSS(=O)(=O)c1cccc2cccnc12,-2%,12%,11µM*,8.9µM*,GCN5L2 inh-2=5.8*
COC(=O)CSc1nc2nc(-c3cccs3)cc(C(F)(F)F)c2c(=O)[nH]1,150%,63%,20%,-10%,
O=C(c1ccc2c(c1)OCCO2)N(Cc1cccnc1)c1nc2c(Cl)cccc2s1,-6%[57.1 µM],11%[57.1 µM],2%,-15%,
CO[C@H]1C=CO[C@]2(C)Oc3c(C)c(O)c4c(O)c(c5c(c4c3C2=O)NC2(CCN(CC(C)C)CC2)N=5)=NC(=O)C(C)=CC=C[C@@H](C)[C@@H](O)[C@@H](C)[C@@H](O)[C@@H](C)[C@@H](OC(C)=O)[C@@H]1C,/,/,-3%,3%[21.4 µM],
SMILES,TrxR1 substrate,rTrxR1 inhibitor,VDR inhibitor,GCN5L2 inh-1,others
Cc1nc(SCC(=O)c2ccc(F)cc2)n[nH]1,7%[0.457 µM],-9%,71µM*,22µM*,GCN5L2 inh-2=?
CCOC(=O)c1cnc2cc(C)nn2c1-c1ccccc1,14%[57.1 µM],18%[57.1 µM],9%,40µM*,GCN5L2 inh-2=14*
Cc1ccc(C(=O)CSc2ccccn2)cc1,-10%,0%,79µM*,9%,
CCC(C)Sc1ccc(-c2nc3ccccn3c2NCc2ccccc2)cc1OC (configuration not stated),112%,34%,8%,22µM*,GCN5L2 inh-2=?
COc1ccc(C(=O)NCC(c2ccco2)S(=O)(=O)c2ccc(F)cc2)cc1 (configuration not stated),-1%[57.1 µM],5%[57.1 µM],4%,-1%,
N#C/C(=C\c1cccs1)C(=O)c1ccccc1Cl,-6%,13µM*,35µM*,?,GCN5L2 inh-2=?
Cc1ccc(-c2cc(NC(=O)CCl)n(-c3ccccc3)n2)cc1,2%,35µM*,?,-3%,
CC(C)C[C@H](NC(=O)[C@H](Cc1ccccc1)C[C@@H](O)[C@H](Cc1ccccc1)NC(=O)OC(C)(C)C)C(=O)N[C@@H](Cc1ccccc1)C(N)=O,/,/,9%,1%,
CCN(CC)CC(=O)Nc1sc(C)cc1C(=O)c1ccccc1,-8%,-8%[57.1 µM],6%,-1%,
O=S(=O)(O)c1cccc2cccnc12,3%,10%,-17%,/,
Cc1ccc(S(=O)(=O)Oc2ccc(/C=C3/C(=N)N4C(=NC3=O)SN=C4S(C)(=O)=O)cc2)cc1,-14%,-31%,?,?,GCN5L2 inh-2=10*
CC(C)(C)n1ncc2c(=O)n(Cc3ccc(F)cc3F)cnc21,-4%,10%,/,/,
COc1cc(NS(=O)(=O)c2ccc(NC(=S)NC(=O)/C=C/c3ccco3)cc2)ncn1,-17%,56µM*,11%,-5%,
CN(C)c1ccc(C=Nc2cncc3ccccc23)cc1,20%,18%,/,/,
Cc1cc(NC(=O)c2cc(-c3ccc(C)s3)nc3ccccc23)no1,39%,42%,-25%,28µM*,
COc1ccc(C2Nc3cccc4cccc(c34)N2)cc1Br,0%,?,-24%,-10%,
NC(=N\N=Cc1ccco1)/C(N)=N/N=Cc1ccco1,?,79µM*,-1%,/,
COc1cc2nc(N3CCCCC3)nc(NC(C)C)c2cc1OC,60%,-5%,/,/,
COCCCn1c(=S)[nH]c2ccc(N3CCOCC3)cc2c1=O,7%,-24%,6%,?,GCN5L2 inh-2=32*
O=C(O)CCNC1CCCCC1,2%,10%[57.1 µM],-6%,10%,
CCOC(=O)C[C@H]1c2cc(F)ccc2S(=O)(=O)N1Cc1cc(OC)c(OC)c(OC)c1,10%,26%,/,/,
CNCc1nc(-c2ccc[nH]2)c2cc(Cl)ccc2n1,-5%[0.0914 µM],-15%,/,/,
N#Cc1c(NC(=O)/C=C/c2ccco2)sc2c1CCCC2,-7%,40µM*,-5%,45%,
C#CCSc1nncn1C(=O)/C=C/c1ccccc1,6%,22µM*,?,-29%,
